Data on 14 compounds can be found in PubChem BioAssay (EPA / NIEHS).

The source made the active and inactive calls. Rule for the calls: active = hit-call score of the fitted dose curve at least 0.9, where 1 is the maximum; inactive = score below 0.9.

Read-out in this assay: adenosine kinase (ADK) gene, ADK (gene 132)
Description: LTEA_HepaRG_ADK: Life Technologies and Expression Analysis (LTEA) Assay for adenosine kinase (ADK) gene using HepaRG (AID 2283471). The following applies: mRNA level, 48 h; actives raise or lower the signal. The method, then:
LTEA_HepaRG is a cell based, multiplexed-readout assay that uses HepaRG, a human liver cell line, with measurements taken at 48 hours after chemical dosing on a 96-well plate.LTEA_HepaRG_ADK is one of 102 assay component(s) measured in the LTEA HepaRG cell culture assay. It is a marker of Steatosis.Data from the assay component LTEA_HepaRG_ADK was analyzed into 1 endpoint. This assay endpoint, LTEA_HepaRG_ADK, was analyzed with bidirectional fitting relative to DMSO as the negative control and baseline of activity. Using a type of inducible reporter, measures of mRNA induction for gain or loss-of-signal activity can be used to understand regulation of transcription factor activity. To generalize the intended target to other relatable targets, this assay endpoint is annotated to the kinase intended target family, where the subfamily is steatosis.
A total of 1060 chemcials from the ToxCast library were tested in eight-point concentration-response experiments. Cell culture and cytotoxicity assays were conducted at Thermo Fisher Scientific's Custom Services facility (Madison, WI). A single lot of human HepaRG cells (Thermo Fisher Scientific, Frederick, MD) was used for the cell culture experiments. 96-well format collagen type I coated plates of human HepaRG cells were prepared using established methods. Briefly, cryopreserved HepaRG cells were thawed, plated at a density of approximately 100,000 cells/well in HepaRG Thaw, Plate, and General Purpose media (HPRG770, Thermo Fisher Scientific), and incubated for 48 hours. 0.5% DMSO was selected as vehicle control to balance the requisite need of DMSO in HepaRG cultures to maintain differentiation (for example, baseline metabolism, proportions of hepatocytes vs. cholangiocytes), while enabling further hepatic receptor pathway activation (for example, PXR and CAR) in response to chemical exposure. 48 hours after plating, the culture medium was replaced with HepaRG Serum-Free Incudtion Media. Cells were exposed to each test chemical in duplicate and maintained in CO2 incubators for another 48 hours. Chemical plates were thawed to room temperature and 200x concentrations of treatment groups were prepared. 8-point conentration-reponse curves were made with the highest exposure at 100 uM, followed by half-log dilutions, all in 0.5% DMSO. Each test plate contained variouse controls, induction positive controls (1mM phenobarbital), cytotoxicity positive controls ([…] aflatoxin B1), vehicle controls (0.5% DMSO), and total lysis controls (0.5% DMSO). Cell morphology images were taken using an Essen IncuCyte FLR automated microscope, with six 96-well plates imaged in about 24 minutes. Images were captured and exported and JPEG files. Spent culture media was transfered to black-well plates for the LDH assay, and remaining media was sorted at -80 C for later use. Cells were treated with RLT buffer and frozen until shipped for gene expression analysis. Total RNA was isolated from the cell suspension in 75 uL of Buffer RLT (Qiagen, Germantown, MD 20874) by Quintiles/Expression Analysis (Durham, NC) using a custom isolation procedure. Total RNA from each plate well was transferred to a preamplification plate. Fluidigm's 96.96 Dynamic ArrayTM (Fluidigm, Amsterdam, the Netherlands) technology was used for gene expression analyses by quantitative reverse transcription polymerase chain reaction (qRT-PCR, performed by Quintiles/Expression Analysis, Durham, NC)89. Standard TaqManTM Assays (Applied Biosystems/ThermoFisher Scientific, Foster City, CA) were used to assess the expression of 93 genes selected based on their selectivity and sensitivity to important hepatic receptors known to be modulated by environmental chemicals; importance in human hepatocyte functionality; and hepatotoxicity. […]
`OCCN(CCO)CCO`: the outcome was inactive.
The value for `CC(C)O.CC(C)O.OCCN(CCO)CCO.OCCN(CCO)CCO.[Ti]` was “inactive”.
With `N#Cc1cccnc1` the entry was “inactive”.
As for `Clc1cccc(Cl)c1Cl`, the compound was called inactive.
The value for `O=C(N[C@H]1CN2CCC1CC2)c1ccc2c(c1)OCCO2` was “inactive”.
Regarding `CCCCCCCCCCCCc1cccc(S(=O)(=O)O)c1`, the compound was called inactive.
In the case of `Oc1cc(Cl)c(Cl)cc1Cl`, the compound was called inactive.
With `CC(C)(C)c1ccccc1O` the entry was “inactive”; with `Clc1cccc(Cl)c1`, “inactive”; with `O=C(O)C1(c2ccc3c(c2)OC[C@H](Cc2ccc(-c4ccccc4)cc2)[C@H]3O)CCCC1`, “inactive”.
With `COc1ccccc1N` the entry was “inactive”; with `Cc1cc(C)cc(C)c1`, “inactive”; with `CN(C)C(=S)S`, “inactive”.
With `Oc1c(Cl)cc(Cl)cc1Cl`, the call was inactive.
